Laboratory results published in PubChem BioAssay (NCI).
“And” between values parts separate entries of the source, which are not always exact repeats. Equal values may be shown once. The panel holds about 83,000 compounds, 20% with a hit somewhere; the sample as a whole holds those more often.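 Cell lines were cultured in 96-well plates, exposed to a single compound concentration, and assessed for percent growth 48 hours later.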 The source made the active and inactive calls. The calls were made as follows: active = growth percent below 10; inactive = the rest.

Columns and labels:
Test in all cases: NCI-60 one-dose screen, 48 h (100 = growth as untreated, 0 = no growth, -100 = all killed)
NCI-H23 lung = tested on: NCI-H23 lung
NCI-H226 lung = conditions: 10 µM unless noted
NCI-H322M lung = tested on: NCI-H322M lung
HOP-62 NSCLC = tested on: HOP-62 NSCLC
NCI-H460 lung = tested on: NCI-H460 lung
HOP-92 NSCLC = conditions: 10 µM unless noted
NCI-H522 lung = tested on: NCI-H522 lung
A549/ATCC NSCLC = tested on: A549/ATCC NSCLC
786-0 renal = tested on: 786-0 renal
COLO 205 colon = conditions: 10 µM unless noted
DU-145 prostate = tested on: DU-145 prostate
K-562 leukemia = tested on: K-562 leukemia
MALME-3M melanoma = tested on: MALME-3M melanoma
MDA-MB-231 breast = tested on: MDA-MB-231 breast
RXF 393 renal = conditions: 10 µM unless noted
SF-268 CNS = tested on: SF-268 CNS
SF-295 CNS = tested on: SF-295 CNS
SF-539 CNS = tested on: SF-539 CNS
UACC-257 melanoma = tested on: UACC-257 melanoma
M14 melanoma = conditions: 10 µM unless noted

Measured: growth

CC(=O)Nc1c(I)c(NC(C)=O)c(I)c(C(=O)O)c1I
inactive: NCI-H23 lung; 10 µM unless noted 110% | NCI-H226 lung 97.4% and 113% | NCI-H322M lung; 10 µM unless noted 102% and 101% | HOP-62 NSCLC; 10 µM unless noted 112% and 97.9% | NCI-H460 lung; 10 µM unless noted 109% and 103% | HOP-92 NSCLC 94.3% | NCI-H522 lung; 10 µM unless noted 102% and 24.5% | A549/ATCC NSCLC; 10 µM unless noted 105% | 786-0 renal; 10 µM unless noted 97.3% and 114% | COLO 205 colon 115% and 119% | DU-145 prostate; 10 µM unless noted 115% and 142% | K-562 leukemia; 10 µM unless noted 69.4% | MALME-3M melanoma; 10 µM unless noted 93.7% and 84.5% | MDA-MB-231 breast; 10 µM unless noted 105% and 117% | RXF 393 renal 113% and 25.5% | SF-268 CNS; 10 µM unless noted 107% and 120% | SF-295 CNS; 10 µM unless noted 90.4% and 104% | SF-539 CNS; 10 µM unless noted 99.3% and 99.7% | UACC-257 melanoma; 10 µM unless noted 105%

N#Cc1ccccc1-c1ccc(Cn2c(-c3cscn3)nc3c(Cl)cccc32)cc1
inactive: NCI-H23 lung; 10 µM unless noted 70.9% | NCI-H226 lung 66.2% | NCI-H322M lung; 10 µM unless noted 91.6% | HOP-62 NSCLC; 10 µM unless noted 97.4% | NCI-H460 lung; 10 µM unless noted 82.6% | HOP-92 NSCLC 63.7% | NCI-H522 lung; 10 µM unless noted 44.7% | A549/ATCC NSCLC; 10 µM unless noted 72.3% | 786-0 renal; 10 µM unless noted 79.8% | COLO 205 colon 107% | DU-145 prostate; 10 µM unless noted 86.5% | K-562 leukemia; 10 µM unless noted 49.2% | MALME-3M melanoma; 10 µM unless noted 92.4% | MDA-MB-231 breast; 10 µM unless noted 79.7% | RXF 393 renal 99.5% | SF-268 CNS; 10 µM unless noted 71.3% | SF-295 CNS; 10 µM unless noted 67.9% | SF-539 CNS; 10 µM unless noted 82.9% | UACC-257 melanoma; 10 µM unless noted 89.5%

COc1ccc(-c2cc(=O)c3c(O)cc(O)cc3o2)cc1
inactive: NCI-H23 lung; 10 µM unless noted 96.3% and 100% | NCI-H226 lung 106% | NCI-H322M lung; 10 µM unless noted 109% and 103% | HOP-62 NSCLC; 10 µM unless noted 113% and 114% | NCI-H460 lung; 10 µM unless noted 104% and 97.2% | HOP-92 NSCLC 95.4% and 75% | NCI-H522 lung; 10 µM unless noted 83.2% and 77.9% | A549/ATCC NSCLC; 10 µM unless noted 97.1% and 94.8% | 786-0 renal; 10 µM unless noted 107% | COLO 205 colon 101% | DU-145 prostate; 10 µM unless noted 103% and 97.8% | K-562 leukemia; 10 µM unless noted 91.5% | MALME-3M melanoma; 10 µM unless noted 113% and 110% | MDA-MB-231 breast; 10 µM unless noted 113% and 91.4% | RXF 393 renal 121% and 116% | SF-268 CNS; 10 µM unless noted 98.5% and 99.4% | SF-295 CNS; 10 µM unless noted 101% and 104% | SF-539 CNS; 10 µM unless noted 94.5% and 105% | UACC-257 melanoma; 10 µM unless noted 127% and 126%

CN1CCN(Cc2ccc(NC(=O)c3cccc(C#Cc4c(N)ncc5ccc(F)cc45)c3)cc2C(F)(F)F)CC1
active: NCI-H23 lung; 10 µM unless noted -78.2% | NCI-H226 lung 4.59% | NCI-H322M lung; 10 µM unless noted 3.59% | HOP-62 NSCLC; 10 µM unless noted -36.4% | NCI-H460 lung; 10 µM unless noted -92.3% | HOP-92 NSCLC -49.4% | NCI-H522 lung; 10 µM unless noted -61.1% | A549/ATCC NSCLC; 10 µM unless noted -69.6% | 786-0 renal; 10 µM unless noted -83.2% | COLO 205 colon -59.6% | DU-145 prostate; 10 µM unless noted -89.9% | K-562 leukemia; 10 µM unless noted -29.5% | MALME-3M melanoma; 10 µM unless noted -54.5% | MDA-MB-231 breast; 10 µM unless noted -79% | RXF 393 renal -89.6% | SF-268 CNS; 10 µM unless noted -45.8% | SF-295 CNS; 10 µM unless noted -65.4% | SF-539 CNS; 10 µM unless noted -94.5% | UACC-257 melanoma; 10 µM unless noted -62.5%

CN(C)CCNc1ncc(F)c(-c2cnc3cc(-c4cnn(C)c4)ccn23)n1
inactive: NCI-H23 lung; 0.005 µM 101% | NCI-H23 lung; 30 µM 56.9% | NCI-H226 lung 76.5% [30 µM] | NCI-H322M lung; 0.005 µM 95.6% | NCI-H322M lung; 30 µM 44.7% | HOP-62 NSCLC; 0.005 µM 103% | HOP-62 NSCLC; 30 µM 60.2% | NCI-H460 lung; 0.005 µM 101% | NCI-H460 lung; 30 µM 15.7% | NCI-H522 lung; 0.005 µM 92.4% | NCI-H522 lung; 30 µM 51.9% | A549/ATCC NSCLC; 0.005 µM 101% | A549/ATCC NSCLC; 30 µM 34.3% | 786-0 renal; 0.005 µM 102% | 786-0 renal; 30 µM 44.2% | COLO 205 colon 25.8% [30 µM] | DU-145 prostate; 0.005 µM 107% | DU-145 prostate; 30 µM 27.5% | K-562 leukemia; 0.005 µM 102% | K-562 leukemia; 30 µM 41.6% | MALME-3M melanoma; 0.005 µM 99.7% | MALME-3M melanoma; 30 µM 53.5% | MDA-MB-231 breast; 0.005 µM 98.4% | MDA-MB-231 breast; 30 µM 54.3% | RXF 393 renal 110% [0.005 µM] | SF-268 CNS; 0.005 µM 100% | SF-268 CNS; 30 µM 57.7% | SF-295 CNS; 0.005 µM 102% | SF-295 CNS; 30 µM 70.8% | SF-539 CNS; 0.005 µM 97.2% | SF-539 CNS; 30 µM 46.3% | UACC-257 melanoma; 0.005 µM 100% | UACC-257 melanoma; 30 µM 93.5% | M14 melanoma 107% [0.005 µM]

COc1ccc(-c2csc(NC(=O)CN3CCN(CCO)CC3)n2)cc1NS(=O)(=O)c1cccc2c(N(C)C)cccc12
active: MALME-3M melanoma; 10 µM unless noted -67.9%
inactive: NCI-H23 lung; 10 µM unless noted 88.1% | NCI-H226 lung 92.5% | NCI-H322M lung; 10 µM unless noted 89.9% | HOP-62 NSCLC; 10 µM unless noted 79.9% | NCI-H460 lung; 10 µM unless noted 67.1% | HOP-92 NSCLC 50.7% | NCI-H522 lung; 10 µM unless noted 79% | A549/ATCC NSCLC; 10 µM unless noted 75.7% | 786-0 renal; 10 µM unless noted 57.7% | COLO 205 colon 62% | DU-145 prostate; 10 µM unless noted 78.4% | K-562 leukemia; 10 µM unless noted 23.1% | MDA-MB-231 breast; 10 µM unless noted 71.9% | RXF 393 renal 57.7% | SF-268 CNS; 10 µM unless noted 81.2% | SF-295 CNS; 10 µM unless noted 29.7% | SF-539 CNS; 10 µM unless noted 65.7% | UACC-257 melanoma; 10 µM unless noted 68.4%
